# Pf Dd2 inh = Plasmodium falciparum Dd2 growth inhibition. P. falciparum Dd2 growth, SYBR Green, 72 h. Potency, µM (titrated, usually from 28.9 µM), for inactives: at the highest dose activity, negative = inhibition, hits mostly inhibitors. AID 1347417. actives 4.3% (n = 120,000); active = well fitted inhibition curve with a large enough effect;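 note: plate controls were DMSO vehicle for no effect and reference drug for full effect; nearly all actives have a fitted effect of over 65% in size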
#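 Infected erythrocytes (Dd2, 0.3% parasitemia, 2.5% hematocrit final) are added to compound in RPMI-1640/Albumax II medium, grown 72 h at 37C in low oxygen, then lysed with saponin/Triton-X containing SYBR Green and read by fluorescence.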
# * marks the source's active call; other numbers are inactive results; i = inactive; [ ] = remark or other dose. The entries come from a sample that favours hits as a whole. Potency is the fitted concentration of half-maximal effect.
SMILES,Pf Dd2 inh
COc1cccc(S(=O)(=O)N2CCC(C(=O)N3CCCCCCNC(=O)CC3)CC2)c1,i
COc1ccc(S(=O)(=O)c2c(O)c(C)cc(NC(=O)c3ccccc3)c2C(C)C)cc1,i
CCC(O)c1nc2ccccc2n1Cc1cc(C)ccc1C (centres undefined),11µM*
CN(C)C[C@@H]1CN(C2CCOCC2)C[C@H]1NC(=O)C1CC1,i
O=C(c1ccoc1)N1CCC(Oc2ccccc2-c2nc(C3CCOCC3)no2)C1 (centres undefined),i
Cc1ccc(N2CCN(C(=O)C3CCCN(c4cnc5nccnc5c4)C3)CC2)cc1 (centres undefined),i
CC(C)c1noc(C2CCCN2S(=O)(=O)N2CCCCCC2)n1 (centres undefined),-7%
COc1ccc(Cl)cc1S(=O)(=O)N1CCc2nn(C)c(=O)n2CC1,48%
OCc1cccc(-c2ccc3ncc(Nc4ccnc(N5CCOCC5)c4)n3n2)c1,i
NC(=O)[C@@H](Cc1ccccc1)NC(=O)[C@@]1(O)C[C@@H](O)[C@H](O)[C@@H](NS(=O)(=O)c2cccc(C(F)(F)F)c2)C1,0%
FC(F)(F)c1ccc(CN2CC[C@H](c3nc4ccccc4[nH]3)C2)cc1,i
CN(C1CCCCC1)S(=O)(=O)c1ccc2c(c1)c(=O)c(C(=O)N1CCN(c3ccccc3F)CC1)cn2C,0.89µM*
COc1ccc(CNC(=O)C[C@@H]2C[C@H]3O[C@H](CNC(=O)NC(C)C)[C@@H](O)[C@H]3O2)cc1,-11%[44.1 µM]
CN(C)S(=O)(=O)N1CCC2(CC1)CC1C(=O)NCCN1C2 (centres undefined),12%
Cc1ncc(CO)c2c1Oc1nc(-c3ccccc3F)nc(SCC(=O)N3CCCCC3)c1C2,-8%
CN(C(=O)Nc1ccccc1)C1CCCc2ccccc21 (centres undefined),16µM*
O=C(NCc1cccs1)c1ccc(CSc2nc3ccncc3n2Cc2cccc(F)c2)cc1,8.9µM*
O=C(Cn1nc2n(c1=O)CCCCC2)NCc1ccc(Cl)cc1,23%
O=[S+]1([O-])NCC2(CCN(Cc3ccccn3)C2)Nc2ccccc21 (centres undefined),i
O=C(NCCn1ccn2nc(-c3ccc(F)cc3)cc2c1=O)c1ccsc1,i
Cc1ccc(C(=O)N[C@H]2CO[C@H]3[C@@H]2OC[C@H]3OC(=O)Nc2ccc(C(C)C)cc2)cc1,-14%[44.1 µM]
CCOC(=O)c1ccc2ncc(C(=O)OCC)c(NCCc3ccc(OC)c(OC)c3)c2c1,8.9µM*
COc1ccc(CNC(=O)CC[C@]23CC[C@](C)(O)C[C@H]2C(C)(C)C[C@@H]3NCc2ccccn2)cc1,7.9µM*
COc1cccc(C2C(C(=O)Nc3ccc(C)cc3C)=C(C)Nc3nc4ccccc4n32)c1OC (centres undefined),-12%
O=C(NC1CCCC1)c1ccc(N2CC3CC(C2)[C@H]2CCCC(=O)N2C3)nc1 (some centres undefined),-17%
SMILES,Pf Dd2 inh
O=c1cc(-c2cccnc2)oc2c(-c3ccccc3F)nccc12,i
COc1ccc2c(c1)C=C(CN1CCCC(O)(CN(C)C)C1)CO2 (centres undefined),-16%
CC(=O)N1Cc2ccccc2CC2(CCN(CC3CCNCC3)C2)C1 (centres undefined),13%
COc1ccc(-c2cc(C(C)=O)c(C)n2CCC(=O)NCc2ccccc2OC)cc1,-13%
O=C(c1cc2c(Cl)nc3ccccc3c2s1)N1CCCCC1,12%
CCCn1ccc2sc(C)c(C(=O)NCCC3=CCCCC3)c2c1=O,i
CCOC(=O)c1c(C)oc2nc(C)nc(NCC3CCN(Cc4cccc(C)c4)CC3)c12,i[5.79 µM]
COc1ccc(CN2CCN(C3CCN(c4ccccc4)CC3)CC2CCO)cc1C (centres undefined),11µM*
CC(C)(C)c1ccccc1NC(=O)CSc1nc(-c2cccs2)cc(C(F)(F)F)n1,i
CCc1ccc(C2C(C(=O)Nc3ccccc3OC)=C(C)Nc3c(C(=O)Nc4ccc(C)cc4)cnn32)cc1 (centres undefined),11µM*
COc1cccc(NC(=O)N[C@H]2C[C@@H](C(=O)N(C)CC(N)=O)N(C(=O)c3cnccn3)C2)c1,-27%
O=C(c1nc(-c2cccnc2)c2ccccn12)N1CCN(c2ncccn2)CC1,-2%
Cc1ccc(C(=O)N2CCC3(CC2)CCN(CCc2ccccc2)c2ccccc2O3)cc1,11µM*
COc1ccc(CC(=O)N2CC(=O)N(c3ccc(Cl)cc3)CC2C)cc1 (centres undefined),8%
COCCOC1CN(C2CCN(C(=O)Nc3ccccc3F)CC2)C12CCCCC2 (centres undefined),i
CCNC(=O)N1CCC2(CC1)CC(N(CC)CC)CCO2 (centres undefined),8%
O=C(Cc1cccs1)Nc1ccc2c(N3CCCCC3)ncnc2c1,5µM*
Cc1cc2cc(-c3c(C)noc3C)nc(NCC3CC3)c2o1,i
CC1=C(C(=O)Nc2ccccc2)C(c2ccc(F)cc2)n2nc(SCc3cc(C)ccc3C)nc2N1 (centres undefined),115%
Cc1ccc(S(=O)(=O)N2CCCC(Cn3c(C)nc4cccnc43)C2)cc1F (centres undefined),i
CCOc1ccc(NC(=O)CC2C(=O)N(c3ccc(OC)cc3)C(=O)N2C2CCCCC2)cc1 (centres undefined),9%
